{
  "source": "paper PMC7819943",
  "about": "“Rice protein-binding microarrays: a tool to detect cis-acting elements near promoter regions in rice”",
  "note": "In all, about 68,000 sequences were measured (“fluorescence intensity (a.u.)”: median about 9,100, highest 2% from about 16,000 on). What follows is part of a selection rich in the highest values, with near analogues and random picks from the rest.",
  "data": [
    {"biological_target": "OsWRKY34 (Oryza sativa, UniProt Q0JBA9 1-250)", "sequence (Q0JBA9 entry or part of it)": "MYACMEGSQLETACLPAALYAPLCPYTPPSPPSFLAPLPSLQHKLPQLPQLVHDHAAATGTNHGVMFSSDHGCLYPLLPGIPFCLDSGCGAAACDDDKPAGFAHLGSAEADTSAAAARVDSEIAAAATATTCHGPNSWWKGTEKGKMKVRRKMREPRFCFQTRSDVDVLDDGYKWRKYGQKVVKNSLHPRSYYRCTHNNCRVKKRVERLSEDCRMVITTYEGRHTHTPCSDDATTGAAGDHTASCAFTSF", "assay": "protein-binding microarray (RPBM); PBS, 2% BSA, 51.3 ng/ul salmon testes DNA, 50 uM zinc acetate, 200 nM TF, 25 C, 1 h; high values mean tight binding", "conditions": "protein: recombinant; tags: N-terminal polyhistidine and DsRed monomer fusion (pET32a); label: CyDye5-dUTP incorporated in the synthesized complementary strand; 3' TTTTT single-stranded linker to array surface; dsDNA, one strand shown", "how_it_was_run": "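The binding signal for each feature is its fluorescence intensity in arbitrary units. An Axon 4000B scanner was used to read a custom Agilent array that had been made double-stranded with Cy5-dUTP primer extension, blocked with 2% BSA, incubated at 25 °C for 1 h with 200 nM protein in PBS, 2% BSA, salmon testes DNA and 50 µM zinc acetate, and washed. The protein was an N-terminal polyhistidine–DsRed transcription factor fusion from E. coli BL21-CodonPlus, purified on Ni–NTA.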", "values": [
      {"sequence": "TGATTTTTTAGGGAGGGGTGGTTAGTATAAGAGGGTTTTCCGGAGTCACCTAGTGCAG", "binding signal": "20000 fluorescence intensity (a.u.)"},
      {"sequence": "AGGTCATCGCAGGGCTCCTCTCCATCGCAGCCGCTCCAGCCGGAGTCACCTAGTGCAG", "binding signal": "8910 fluorescence intensity (a.u.)"},
      {"sequence": "TTCTTTCCGTTGTGCTTGCTGCTTTTCTCTACTACCTTTTCGGAGTCACCTAGTGCAG", "binding signal": "9900 fluorescence intensity (a.u.)"},
      {"sequence": "TGATCGAGAGAGGTGTTGTTGGAAGCTTGGTTGGTTGGGGCGGAGTCACCTAGTGCAG", "binding signal": "9000 fluorescence intensity (a.u.)"},
      {"sequence": "TTGGTAGAGTTGTCCGTTTGGATTTTGGCCTCCCTTTTTTCGGAGTCACCTAGTGCAG", "binding signal": "8380 fluorescence intensity (a.u.)"},
      {"sequence": "GGGGAAATTTTCACGAGGGAGAGGGAGGGGAGGGATATTTCGGAGTCACCTAGTGCAG", "binding signal": "23200 fluorescence intensity (a.u.)"},
      {"sequence": "GCCAATTTTTTCTCCTCACATCTATTTTACCCTATTATTCCGGAGTCACCTAGTGCAG", "binding signal": "8390 fluorescence intensity (a.u.)"},
      {"sequence": "CATCCCTAGTCGGCGTCTTGTCATCGCCGCCCCAATCTCGCGGAGTCACCTAGTGCAG", "binding signal": "8260 fluorescence intensity (a.u.)"},
      {"sequence": "TTTCTTTTGCATTTTCCCTGTTCCATATCGTTTTTTTCTCCGGAGTCACCTAGTGCAG", "binding signal": "8560 fluorescence intensity (a.u.)"},
      {"sequence": "GGCTGGGCTTTTTGGGCTTTCTTTGATCTATATTTTGAGACGGAGTCACCTAGTGCAG", "binding signal": "18200 fluorescence intensity (a.u.)"},
      {"sequence": "GATCTTGTGCACCTTACAAATTACATTGCCGACCATAAAACGGAGTCACCTAGTGCAG", "binding signal": "9320 fluorescence intensity (a.u.)"},
      {"sequence": "TTTTTTTGCTTTTTCACTATTTTTTTATTTTGACGGACGACGGAGTCACCTAGTGCAG", "binding signal": "9300 fluorescence intensity (a.u.)"},
      {"sequence": "ATTGATATCAAACCGTTTCTTTTGTCATATTCGTCATTTCCGGAGTCACCTAGTGCAG", "binding signal": "17700 fluorescence intensity (a.u.)"},
      {"sequence": "GAATTTTTTTTTCGTTTTTTTCAATTCGTTATTCTTTTCTCGGAGTCACCTAGTGCAG", "binding signal": "12300 fluorescence intensity (a.u.)"},
      {"sequence": "AACCCATTACATAGCTGCAAGAAACCCAATCTTTCTTTACCGGAGTCACCTAGTGCAG", "binding signal": "8420 fluorescence intensity (a.u.)"},
      {"sequence": "ATTTGTTTCTAAATATTTGACACCGTTGACTTTTTAGCACCGGAGTCACCTAGTGCAG", "binding signal": "24100 fluorescence intensity (a.u.)"},
      {"sequence": "CGGGCGGGTCAAGGTCTCCTCCTCTCTCGTCGGCGACCTCCGGAGTCACCTAGTGCAG", "binding signal": "10900 fluorescence intensity (a.u.)"},
      {"sequence": "TTTTTTCTTTTTTTTTTTGTTTTTTCTCGCCTTTTTTTCCCGGAGTCACCTAGTGCAG", "binding signal": "11900 fluorescence intensity (a.u.)"},
      {"sequence": "AATGGTCAAACGTTGGATAAAAAGTCAACGGCGTCATACACGGAGTCACCTAGTGCAG", "binding signal": "14700 fluorescence intensity (a.u.)"},
      {"sequence": "GAGGAGGAGGTGGAGCTACTGGTGGTGGTGGTGGTGGTGGCGGAGTCACCTAGTGCAG", "binding signal": "16200 fluorescence intensity (a.u.)"},
      {"sequence": "CCTTCGCTCGCCACGTGGCAGCCGCTAGTCCTTATCGCCGCGGAGTCACCTAGTGCAG", "binding signal": "10300 fluorescence intensity (a.u.)"},
      {"sequence": "ACTTTGTTTACACGGTGGTTCTCTCCTTTTCTTCTTCTCACGGAGTCACCTAGTGCAG", "binding signal": "8480 fluorescence intensity (a.u.)"},
      {"sequence": "TAGTCTTTTCCATGTCATGTGATCATGTGTGGAGTTGATTCGGAGTCACCTAGTGCAG", "binding signal": "8550 fluorescence intensity (a.u.)"},
      {"sequence": "CGGCCCAGGTGGGAGAGGAGGGGAGGGGAGGGGAGGGATGCGGAGTCACCTAGTGCAG", "binding signal": "19800 fluorescence intensity (a.u.)"},
      {"sequence": "TGTTGGTGAATGGTAATTTTTTGGGTTGATATGTTGCTGACGGAGTCACCTAGTGCAG", "binding signal": "9580 fluorescence intensity (a.u.)"},
      {"sequence": "GTGCTCTCTGCTGGCTGCGACGCCATATATGCCTTTCTTCCGGAGTCACCTAGTGCAG", "binding signal": "8720 fluorescence intensity (a.u.)"},
      {"sequence": "CATCCTTCTCCGCGGCCATTTCTTGGAGCAAATCTCATTTCGGAGTCACCTAGTGCAG", "binding signal": "8420 fluorescence intensity (a.u.)"},
      {"sequence": "TTTGCACTGGTTTTGTAAGTTGGGGATGTATTGTATGAGGCGGAGTCACCTAGTGCAG", "binding signal": "9560 fluorescence intensity (a.u.)"},
      {"sequence": "GACGCGGCGCAGTGCAACCAACAAACCGGGGCGGGCGGGGCGGAGTCACCTAGTGCAG", "binding signal": "11800 fluorescence intensity (a.u.)"},
      {"sequence": "AAGGGCAGAGGAGAGGAGTTGCAGTGTGGTGTGTGGCATGCGGAGTCACCTAGTGCAG", "binding signal": "8870 fluorescence intensity (a.u.)"},
      {"sequence": "TCTCGAGGTTGTTACATTGTACTTGTCGCTAGCTCGTCATCGGAGTCACCTAGTGCAG", "binding signal": "8400 fluorescence intensity (a.u.)"},
      {"sequence": "TAGTTGTCAGGTCGCTCCGCTTCATTCTGCTGTGCATTTTCGGAGTCACCTAGTGCAG", "binding signal": "10100 fluorescence intensity (a.u.)"},
      {"sequence": "GCTTCACCTTCGGCTTCGACTTCGGCTTCGTTTCCTCTTCCGGAGTCACCTAGTGCAG", "binding signal": "18600 fluorescence intensity (a.u.)"},
      {"sequence": "TACTCCTCGTCATTTTGGTTTTGGTTTTGGTTTGGGTGGTCGGAGTCACCTAGTGCAG", "binding signal": "10400 fluorescence intensity (a.u.)"},
      {"sequence": "TGGCCGGAGCTAGGGTGGGTGGGTGGTTGGCCGCACCACCCGGAGTCACCTAGTGCAG", "binding signal": "8250 fluorescence intensity (a.u.)"},
      {"sequence": "GCGGGGTTGGAGGAGGAGGAGGTGGTGGTGGTGGTGGTGGCGGAGTCACCTAGTGCAG", "binding signal": "15300 fluorescence intensity (a.u.)"},
      {"sequence": "GGCAAACAATGCTCTCAGCCTCGCTTAGCTTTCACTCCACCGGAGTCACCTAGTGCAG", "binding signal": "8030 fluorescence intensity (a.u.)"},
      {"sequence": "TGTGTGAGATTTTTGCATGTTTTTGTTGTGTTTGTTCATACGGAGTCACCTAGTGCAG", "binding signal": "8580 fluorescence intensity (a.u.)"},
      {"sequence": "CGCCTTCGCCTCCGGCCCCTTATATGGCGTGGCGGGGAGGCGGAGTCACCTAGTGCAG", "binding signal": "8930 fluorescence intensity (a.u.)"},
      {"sequence": "CATATACTCCCTCCGTTTTTTAATAGATGACGCCGTTGACCGGAGTCACCTAGTGCAG", "binding signal": "12300 fluorescence intensity (a.u.)"},
      {"sequence": "TAAACTCGTCTTATCCGCATGATTGTTGACTATAGTATGTCGGAGTCACCTAGTGCAG", "binding signal": "9300 fluorescence intensity (a.u.)"},
      {"sequence": "TCTGTATTAGCGTTCGGTTGTTTTATTTGACTTTCCAAATCGGAGTCACCTAGTGCAG", "binding signal": "8360 fluorescence intensity (a.u.)"},
      {"sequence": "ACCTCAACAAAAGCTTTGTAGTAGCTCTTAATTGTTGGGTCGGAGTCACCTAGTGCAG", "binding signal": "8220 fluorescence intensity (a.u.)"},
      {"sequence": "CTTCTGCTTGGTGTGTTGTGTGTTTTACCTTGAGTTATCTCGGAGTCACCTAGTGCAG", "binding signal": "8480 fluorescence intensity (a.u.)"},
      {"sequence": "ATAGATGACGCCGTTGATTTTTTCTCACATGTTTGACCGTCGGAGTCACCTAGTGCAG", "binding signal": "15600 fluorescence intensity (a.u.)"},
      {"sequence": "ACGAACGGTCAAACATGTGCTAAAAAGTCAACGGTGTCAACGGAGTCACCTAGTGCAG", "binding signal": "15900 fluorescence intensity (a.u.)"},
      {"sequence": "CTCTCTCGCTTCTTCTCTGTGTGTGTGTTGCGTGGTGGGGCGGAGTCACCTAGTGCAG", "binding signal": "23800 fluorescence intensity (a.u.)"}
    ]}
  ]
}
